Data published in PubChem BioAssay AID1159580 (chemical genetic matrix, 2015).
The whole screen tested about 5,500 compounds, of which about 2,000 (36%) were called active. Not shown: some 18% with an inconclusive outcome. Rule as the data show it: active = normalized growth mostly below about 0.91 (no sharp cut-off); inconclusive = no clear call, values can overlap the other calls; inactive = mostly above about 0.92. The list shows a part of the results.

Test: chemical genetic growth profiling, strain panel (AID 1159580);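 also: tested at 20 µM; growth read once vehicle control cultures reached saturation at 30 °C; 1 = growth at the plate median or of vehicle wells; lower values mean less growth of the strain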
Conditions: growth OD

Measured: normalized growth

O=C1NS(=O)(=O)c2ccccc21
inactive: S. cerevisiae deletion strains, locus YJR066W, strain TOR1, stronger effect = lower value 0.939 | S. cerevisiae deletion strains, locus YKL009W, strain mrt4, stronger effect = lower value 0.988 | S. cerevisiae deletion strains, locus YKL068W, stronger effect = lower value 1 | S. cerevisiae deletion strains, locus YKL085W, strain MDH1 (second series), stronger effect = lower value 0.994 | S. cerevisiae deletion strains, locus YKL085W, strain MDH1, stronger effect = lower value 0.994 | S. cerevisiae deletion strains, locus YKL160W, strain elf1, stronger effect = lower value 0.991 | S. cerevisiae deletion strains, locus YKL190W, strain CNB1, stronger effect = lower value 1.01 | S. cerevisiae deletion strains, locus YKR001C, strain vps1, stronger effect = lower value 0.996 | S. cerevisiae deletion strains, locus YKR026C, strain gcn3, stronger effect = lower value 1.03 | S. cerevisiae deletion strains, locus YKR091W, strain srl3, stronger effect = lower value 1.01 | S. cerevisiae deletion strains, locus YLL001W, strain dnm1, stronger effect = lower value 0.986 | S. cerevisiae deletion strains, locus YLL026W, stronger effect = lower value 1.02 | S. cerevisiae deletion strains, locus YLL041C, strain sdh2, stronger effect = lower value 1.02 | S. cerevisiae deletion strains, locus YLR027C, strain aat2, stronger effect = lower value 1.02 | S. cerevisiae deletion strains, locus YLR039C, strain RIC1, stronger effect = lower value 1.01 | S. cerevisiae deletion strains, locus YLR058C, strain SHM2, stronger effect = lower value 1.02 | S. cerevisiae deletion strains, locus YLR102C, strain apc9, stronger effect = lower value 0.979 | S. cerevisiae deletion strains, locus YLR113W, strain HOG1, stronger effect = lower value 0.978 | S. cerevisiae deletion strains, locus YLR221C, strain rsa3, stronger effect = lower value 1.06 | S. cerevisiae deletion strains, locus YLR258W, strain gsy2, stronger effect = lower value 1.03 | S. cerevisiae deletion strains, locus YLR262C, strain YPT6 (second series), stronger effect = lower value 1.01 | S. cerevisiae deletion strains, locus YLR262C, strain YPT6, stronger effect = lower value 1.02 | S. cerevisiae deletion strains, locus YLR268W, strain sec22, stronger effect = lower value 0.978 | S. cerevisiae deletion strains, locus YLR320W, strain mms22, stronger effect = lower value 1.06 | S. cerevisiae deletion strains, locus YLR330W, strain CHS5, stronger effect = lower value 1 | S. cerevisiae deletion strains, locus YLR342W, strain FKS1 (second series), stronger effect = lower value 0.968 | S. cerevisiae deletion strains, locus YLR342W, strain FKS1, stronger effect = lower value 1.03 | S. cerevisiae deletion strains, locus YLR357W, strain rsc2, stronger effect = lower value 1.01 | S. cerevisiae deletion strains, locus YLR370C, strain arc18, stronger effect = lower value 1.02 | S. cerevisiae deletion strains, locus YLR371W, strain rom2, stronger effect = lower value 0.983 | S. cerevisiae deletion strains, locus YLR384C, strain iki3, stronger effect = lower value 1.04 | S. cerevisiae deletion strains, locus YLR418C, strain cdc73, stronger effect = lower value 0.989 | S. cerevisiae deletion strains, locus YML016C, strain PPZ1, stronger effect = lower value 1.01 | S. cerevisiae deletion strains, locus YML032C, strain rad52, stronger effect = lower value 0.986 | S. cerevisiae deletion strains, locus YML120C, strain ndi1, stronger effect = lower value 0.995 | S. cerevisiae deletion strains, locus YML124C, strain tub3, stronger effect = lower value 0.999 | S. cerevisiae deletion strains, locus YMR058W, strain fet3, stronger effect = lower value 1.03 | S. cerevisiae deletion strains, locus YMR078C, strain ctf18, stronger effect = lower value 0.989 | S. cerevisiae deletion strains, locus YMR125W, strain sto1, stronger effect = lower value 0.999 | S. cerevisiae deletion strains, locus YMR129W, stronger effect = lower value 1.02 | S. cerevisiae deletion strains, locus YMR205C, strain PFK2, stronger effect = lower value 1.03 | S. cerevisiae deletion strains, locus YMR223W, strain ubp8, stronger effect = lower value 0.985 | S. cerevisiae deletion strains, locus YMR231W, strain pep5, stronger effect = lower value 1.02 | S. cerevisiae deletion strains, locus YMR307W, strain GAS1, stronger effect = lower value 0.935 | S. cerevisiae deletion strains, locus YNL067W, strain RPL9B, stronger effect = lower value 1.01 | S. cerevisiae deletion strains, locus YNL071W, strain lat1, stronger effect = lower value 1.01 | S. cerevisiae deletion strains, locus YNL153C, strain GIM3, stronger effect = lower value 1.03 | S. cerevisiae deletion strains, locus YNL183C, strain NPR1, stronger effect = lower value 0.931 | S. cerevisiae deletion strains, locus YNL209W, strain ssb2, stronger effect = lower value 1 | S. cerevisiae deletion strains, locus YNL233W, strain BNI4, stronger effect = lower value 1.02 | S. cerevisiae deletion strains, locus YNL248C, strain rpa49, stronger effect = lower value 1.08 | S. cerevisiae deletion strains, locus YNL250W, strain rad50, stronger effect = lower value 0.985 | S. cerevisiae deletion strains, locus YNL271C, strain bni1, stronger effect = lower value 0.986 | S. cerevisiae deletion strains, locus YNL298W, strain CLA4, stronger effect = lower value 0.987 | S. cerevisiae deletion strains, locus YNL307C, strain MCK1, stronger effect = lower value 0.99 | S. cerevisiae deletion strains, locus YNL322C, strain KRE1 (second series), stronger effect = lower value 1.02 | S. cerevisiae deletion strains, locus YNR049C, strain mso1, stronger effect = lower value 1.02 | S. cerevisiae deletion strains, locus YNR052C, strain pop2, stronger effect = lower value 0.981 | S. cerevisiae deletion strains, locus YOL006C, strain TOP1, stronger effect = lower value 1.08 | S. cerevisiae deletion strains, locus YOL012C, strain htz1 1.16 | S. cerevisiae deletion strains, locus YOL147C, strain pex11, stronger effect = lower value 0.992 | S. cerevisiae deletion strains, locus YOR001W, strain rrp6, stronger effect = lower value 1.06 | S. cerevisiae deletion strains, locus YOR061W, strain CKA2, stronger effect = lower value 1.02 | S. cerevisiae deletion strains, locus YOR069W, strain VPS5, stronger effect = lower value 1.01 | S. cerevisiae deletion strains, locus YOR070C, strain gyp1, stronger effect = lower value 1.02 | S. cerevisiae deletion strains, locus YOR080W, strain dia2, stronger effect = lower value 1.03 | S. cerevisiae deletion strains, locus YOR083W, strain WHI5, stronger effect = lower value 0.981 | S. cerevisiae deletion strains, locus YOR106W, strain vam3, stronger effect = lower value 0.977 | S. cerevisiae deletion strains, locus YOR136W, strain idh2, stronger effect = lower value 0.986 | S. cerevisiae deletion strains, locus YOR144C, strain elg1, stronger effect = lower value 0.993 | S. cerevisiae deletion strains, locus YOR184W, strain ser1, stronger effect = lower value 0.987 | S. cerevisiae deletion strains, locus YOR231W, strain MKK1, stronger effect = lower value 0.985 | S. cerevisiae deletion strains, locus YOR265W, strain rbl2, stronger effect = lower value 1.03 | S. cerevisiae deletion strains, locus YOR270C, strain vph1, stronger effect = lower value 1.06 | S. cerevisiae deletion strains, locus YOR290C, strain snf2, stronger effect = lower value 0.963 | S. cerevisiae deletion strains, locus YOR316C, strain cot1, stronger effect = lower value 0.983 | S. cerevisiae deletion strains, locus YPL051W, strain arl3, stronger effect = lower value 1.02 | S. cerevisiae deletion strains, locus YPL078C, strain atp4, stronger effect = lower value 0.98 | S. cerevisiae deletion strains, locus YPL106C, strain sse1, stronger effect = lower value 0.997 | S. cerevisiae deletion strains, locus YPL240C, strain hsp82, stronger effect = lower value 1.01 | S. cerevisiae deletion strains, locus YPL241C, strain CIN2, stronger effect = lower value 1 | S. cerevisiae deletion strains, locus YPL256C, strain CLN2, stronger effect = lower value 0.979 | S. cerevisiae deletion strains, locus YPR119W, strain clb2, stronger effect = lower value 0.982 | S. cerevisiae deletion strains, locus YPR141C, strain kar3, stronger effect = lower value 0.982 | S. cerevisiae deletion strains, locus YPR163C, strain tif3, stronger effect = lower value 0.986 | S. cerevisiae deletion strains, locus YPR167C, strain met16, stronger effect = lower value 0.984 | S. cerevisiae deletion strains, strain wtn01, stronger effect = lower value 0.974 | S. cerevisiae strains, strain wild type, stronger effect = lower value 1.01
